Assay in all cases: glycan array binding signal (z-score within array); higher = stronger binding
Holding throughout (settings): glycan notation: IUPAC condensed, linker removed

The target in one assay is Fuc(a1-2)Gal. Put shortly:
(§1)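 The Consortium for Functional Glycomics database supplied 3228 glycan arrays, of which those lacking an available protein sequence were dropped. The binding signal, a within-array Z-score, was averaged across arrays of the same protein sequence and across linkers. Negative scores can be read as non-binding.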

Assay [1] deals with Fuc(a1-3)[Gal3S(b1-4)]GlcNAc6S. Summed up: as §1
A further assay has as its target Gal(a1-3)Gal(b1-4)Glc. Summed up: as §1
A further assay deals with Gal(a1-3)Gal(b1-4)GlcNAc. Summed up: as §1
In another assay the target is Gal(a1-4)Gal(b1-4)Glc. Summed up: as §1
The target in the next assay is Gal(b1-3)GlcNAc. Put shortly: as §1
For assay [2], the target named is Gal(b1-3)[Fuc(a1-4)]GlcNAc(b1-3)Gal(b1-4)[Fuc(a1-3)]GlcNAc. Put shortly:
as §1

The target of another assay is Gal(b1-4)Glc. Summed up:
as §1

A further assay deals with Gal(b1-4)Glc6S. Summed up:
as §1

Assay [3] has as its target Gal(b1-4)GlcNAc(b1-3)Gal(b1-4)GlcNAc. Put shortly: as §1
The target of assay [4] is Gal(b1-4)GlcNAc(b1-3)Gal(b1-4)GlcNAc(b1-3)Gal(b1-4)GlcNAc. Put shortly: as §1
In another assay the target is Gal3S(b1-4)GlcNAc. Put shortly: as §1
The target of assay [5] is Gal3S(b1-4)[Fuc(a1-3)]Glc. Summed up:
as §1

Another assay has as its target Gal3S4S(b1-4)GlcNAc. Summed up:
as §1

For another assay, the target named is Gal3S6S(b1-4)GlcNAc6S. Put shortly: as §1
The target in another assay is Gal4S(b1-4)GlcNAc. Summed up:
as §1

A further assay addresses Glc(a1-6)Glc(a1-6)Glc. Summed up:
as §1

The target of assay [6] is Man(a1-2)Man(a1-2)Man(a1-6)[Man(a1-3)]Man. Put shortly:
as §1

For a further assay, the target named is Man(a1-2)Man(a1-3)Man. Summed up: as §1
The target in assay [7] is Man(a1-2)Man(a1-3)[Man(a1-2)Man(a1-6)]Man(a1-6)[Man(a1-2)Man(a1-2)Man(a1-3)]Man(b1-4)GlcNAc(b1-4)GlcNAc. Put shortly: as §1
The target in assay [8] is Neu5Ac(a2-3)Gal(b1-3)GalNAc(b1-3)Gal(b1-4)GlcNAc. Summed up: as §1
In assay [9] the target is Neu5Ac(a2-3)Gal(b1-4)[Fuc(a1-3)]GlcNAc6S. Summed up:
as §1

In assay [10] the target is Neu5Ac(a2-6)Gal(b1-4)GlcNAc(b1-2)Man(a1-3)[Gal(b1-4)GlcNAc(b1-2)Man(a1-6)]Man(b1-4)GlcNAc(b1-4)GlcNAc. Summed up:
as §1

Another assay deals with Gal(b1-4)GlcNAc6P. Summed up: as §1
Another assay deals with Gal6S(b1-4)GlcNAc6S. Summed up:
as §1

In a further assay the target is Glc(b1-6)Glc. Put shortly: as §1
In assay [11] the target is GlcA3S(b1-3)Gal(b1-4)GlcNAc(b1-2)Man. Summed up: as §1
In assay [12] the target is GlcNAc(a1-4)Gal(b1-4)GlcNAc(b1-3)Gal(b1-4)GlcNAc(b1-3)Gal(b1-4)GlcNAc. Summed up:
as §1

Assay [13] has as its target GlcNAc(b1-3)Gal(b1-4)GlcNAc. Put shortly: as §1
The target in assay [14] is GlcNAc(b1-4)Gal(b1-4)GlcNAc. Put shortly:
as §1

For the next assay, the target named is Kdn(a2-6)Gal(b1-4)GlcNAc. Summed up:
as §1

Assay [15] has as its target Man(a1-2)Man(a1-2)Man(a1-3)Man. Summed up:
as §1

Assay [16] has as its target Neu5Ac(a2-3)Gal(b1-3)GlcNAc(b1-3)Gal(b1-4)GlcNAc. Put shortly: as §1
For assay [17], the target named is Neu5Ac(a2-3)Gal(b1-4)GlcNAc. Summed up: as §1
Assay [18] concerns the target Neu5Ac(a2-3)Gal(b1-4)[Fuc(a1-3)]GlcNAc(b1-6)[Gal(b1-3)]GalNAc. Summed up: as §1
For another assay, the target named is Neu5Ac(a2-6)GalNAc. Put shortly: as §1
For a further assay, the target named is Neu5Ac(a2-8)Neu5Ac. Put shortly:
as §1

The target of assay [19] is Neu5Ac(a2-8)Neu5Ac(a2-8)Neu5Ac. Summed up:
as §1

The target in a further assay is Neu5Ac(b2-6)GalNAc. Summed up:
as §1

The target in assay [20] is Neu5Gc(a2-3)Gal(b1-3)[Fuc(a1-4)]GlcNAc. Put shortly: as §1
The target in assay [21] is Neu5Gc(a2-8)Neu5Ac(a2-3)Gal(b1-4)GlcNAc. Put shortly: as §1
The target in a further assay is Fuc(a1-2)Gal(b1-3)GlcNAc. Summed up:
as §1

The next assay deals with Fuc(a1-2)[Gal(a1-3)]Gal. Put shortly:
as §1

The next assay has as its target Gal(a1-3)Gal(b1-3)GlcNAc. Summed up: as §1
Another assay concerns the target Gal(a1-6)Glc. Summed up: as §1
A further assay concerns the target Gal(b1-3)Gal(b1-4)GlcNAc. Summed up:
as §1

The target of assay [22] is Gal(b1-3)GlcNAc(b1-3)Gal(b1-4)Glc. Summed up: as §1
For assay [23], the target named is Gal(b1-3)[Fuc(a1-4)]GlcNAc. Summed up: as §1
The target in assay [24] is Gal(b1-4)GlcNAc(b1-3)[GlcNAc(b1-6)]Gal(b1-4)GlcNAc. Summed up: as §1
For assay [25], the target named is Gal(b1-4)GlcNAc(b1-6)[Gal(b1-3)]GalNAc. Summed up:
as §1

The target in another assay is Gal3S(b1-4)Glc. Summed up:
as §1

Another assay has as its target Gal6S(b1-4)Glc6S. Summed up: as §1
For assay [26], the target named is GalNAc(b1-3)Gal(a1-4)Gal(b1-4)GlcNAc. Summed up:
as §1

In assay [27] the target is GlcNAc(b1-2)Gal(b1-3)GalNAc. Summed up:
as §1

Assay [28] addresses Neu5Ac(a2-3)Gal(b1-3)GalNAc. Summed up: as §1
Assay [29] has as its target Neu5Ac(a2-3)Gal(b1-4)GlcNAc(b1-2)Man(a1-3)[Neu5Ac(a2-6)Gal(b1-4)GlcNAc(b1-2)Man(a1-6)]Man(b1-4)GlcNAc(b1-4)GlcNAc. Put shortly:
as §1

The target of assay [30] is Neu5Ac(a2-3)Gal(b1-4)GlcNAc(b1-6)[Gal(b1-3)]GalNAc. Summed up:
as §1

For assay [31], the target named is Neu5Ac9Ac(a2-6)Gal(b1-4)GlcNAc. Summed up: as §1
Assay [32] concerns the target Neu5Gc(b2-6)Gal(b1-4)GlcNAc. Summed up:
as §1

Only a selection was taken, and the strongest signals are over-represented in it overall.

B1: NESD (Drosophila melanogaster), NP_610025.1 (protein)
chain: MGHHHHHHSSGVDLGTENLYFQSMMEVFTFEKSYLERLKEAEAVLSWEGAVMPASQVRSEWKSYVELKIEPAGWQAIWKIPRVICEDLKLRYPTIVYGYVEQVIFDELKAVFVVTAVQDSDVHLPESNEVSLVELWPTVQQENAALNVDTTAECIDRLRFFYTHVWMPWDKDYDDDRDWVQQHLQARIQLVCDLSKNRLPRPLALHMRTLLAEAKYIQQRLDYLELDLSDAESDDEAVELNDSVAEPARKQSKAGSANGCLNVSSLPVTDLMCLHLRMAIIRSEFEILENPEMRRAYSELQSNSLKRLRCSSGRTRQSEDLLVERNSISHVVTLPGKLQQQLELLKLAQTLVKPESKVQLSNTLQDVLSICQSNDDILLSPGEHTIKFLEHLNDNGSLRGLTQPEAILSPAADLSLLPVVCSSDEDSTLLVIDGDYTLSELVLDCRHVRRGILLRNGTLTMRGCRLLGDGSSSTQEGIVCMPGASVELKSCLIENFAVGVSMRPKSSAELGSVQFKTCKTGLELLEKSASVNLQGSKCSFENCALGILADGFVLGEQRTEKVLVLNKFSELQRYNEDNLLGNCSFYNCKKNVRVFNESGQLLAQRSHQQLLEDELGGENKENIQLV
In the case of B1, the “glycan array binding signal (z-score)” value with Fuc(a1-2)Gal was 0.437; in [1], 1.18; in the assay with Gal(a1-3)Gal(b1-4)Glc it was -0.126; in the assay with Gal(a1-3)Gal(b1-4)GlcNAc, -0.108; in the assay with Gal(a1-4)Gal(b1-4)Glc it was -0.242; with Gal(b1-3)GlcNAc it was -0.219. The “glycan array binding signal (z-score)” value is -0.47 in assay [2]; 3.98 with Gal(b1-4)Glc; 2.75 in the assay with Gal(b1-4)Glc6S; 0.201 in assay [3]; 0.303 in assay [4]; 0.142 in the assay with Gal3S(b1-4)GlcNAc. Moreover, the “glycan array binding signal (z-score)” value in assay [5] is -0.195; with Gal3S4S(b1-4)GlcNAc it was 0.201; with Gal3S6S(b1-4)GlcNAc6S it was 1.17; with Gal4S(b1-4)GlcNAc, 0.349; with Glc(a1-6)Glc(a1-6)Glc, 6.3; in assay [6], -0.364. Moreover, the “glycan array binding signal (z-score)” value with Man(a1-2)Man(a1-3)Man was -0.316; in [7], 0.313; in assay [8], 0.016; in assay [9], 0.068; in [10], 0.256.

B2: SGC, Q9M345 (protein)
chain: QNLNFTYNGFHPPLTDISLQGLATVTPNGLLKLTNTSVQKTGHAFCTERIRFKDSQNGNVSSFSTTFVFAIHSQIPTLSGHGIAFVVAPTLGLPFALPSQYIGLFNISNNGNDTNHIFAVEFDTIQSSEFGDPNDNHVGIDLNGLRSANYSTAGYRDDHDKFQNLSLISRKRIQVWIDYDNRSHRIDVTVAPFDSDKPRKPLVSYVRDLSSILLEDMYVGFSSATGSVLSEHFLVGWSFRLNGEAPMLSLSKLPKLPRFEPRRIS
B2: the “glycan array binding signal (z-score)” value is -0.448 with Gal(b1-4)GlcNAc6P; 0.254 with Gal6S(b1-4)GlcNAc6S; -0.344 with Glc(b1-6)Glc; -0.501 in [11]; -0.351 in [12]; -0.367 in assay [13]. In addition, the “glycan array binding signal (z-score)” value was -0.349 in [14]; -0.393 with Kdn(a2-6)Gal(b1-4)GlcNAc; -0.36 in [15]; -0.413 in [16]; -0.311 in [17]; 8.35 in [18]. Besides, the “glycan array binding signal (z-score)” value with Neu5Ac(a2-6)GalNAc is -0.34; with Neu5Ac(a2-8)Neu5Ac it was -0.356; in assay [19] it was -0.347; with Neu5Ac(b2-6)GalNAc, -0.286; in assay [20] it was -0.349; in assay [21], -0.365.

B3: Langerin CRD (Homo sapiens), Q9UJ71 (protein)
chain: QVVSQGWKYFKGNFYYFSLIPKTWYSAEQFCVSRNSHLTSVTSESEQEFLYKTAGGLIYWIGLTKAGMEGDWSWVDDTPFNKVQSVRFWIPGEPNNAGNNEHCGNIKAPSLQAWNDAPCDKTFLFICKRPYVPSEPSAWSHPQFEK
Consider B3, for which the “glycan array binding signal (z-score)” value was 0.647 in the assay with Fuc(a1-2)Gal; 0 in the assay with Fuc(a1-2)Gal(b1-3)GlcNAc; 4.04 with Fuc(a1-2)[Gal(a1-3)]Gal; -0.623 with Gal(a1-3)Gal(b1-3)GlcNAc; -0.487 in the assay with Gal(a1-3)Gal(b1-4)Glc; -0.427 with Gal(a1-6)Glc. Besides, the “glycan array binding signal (z-score)” value with Gal(b1-3)Gal(b1-4)GlcNAc is -0.488; in assay [22], -0.48; in [23], -0.279; in [24] it was 0.314; in assay [25], -0.489; with Gal3S(b1-4)Glc, -0.325. Also, the “glycan array binding signal (z-score)” value is 4.01 with Gal6S(b1-4)Glc6S; 6.72 with Gal6S(b1-4)GlcNAc6S; -0.356 in assay [26]; 4.61 in [27]; 1.57 in assay [14]; 4.1 in assay [15]. The “glycan array binding signal (z-score)” value in assay [7] is -0.352; in assay [28], -0.547; in assay [29], -0.647; in assay [30], -0.693; in the assay with Neu5Ac(a2-8)Neu5Ac, -0.544; in assay [31] it was -0.422. Besides, the “glycan array binding signal (z-score)” value in assay [32] is -0.263.

The record behind these values is the supplement of paper PMC8728848.
